Measurements taken from PubChem BioAssay (NCATS).
Records with an inconclusive call do not appear. Calls of active or inactive are those of the source. The call rests on the fitted dose curve; in most records, active means well fitted curve in the direction sought with a large enough effect; inconclusive means small, poorly fitted or top-dose-only effect, or another doubt; inactive means no such curve, though single readings can be large or run the other way.

Assay: qHTS for Inhibitors of the vitamin D receptor (VDR): Hit Validation using a Texas Red Assay (AID 602201)
Settings: VDR coregulator binding, Texas Red fluorescence polarization, agonist-bound VDR ligand-binding domain; series mostly up to 57.1 µM
Outline: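 Fluorescence polarization with 1.5 uM VDR-LBD, LG19078 and 7 nM Texas Red (final). After 2 hours at ambient temperature, read at Ex 595 nm/Em 615 nm.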
Potency means the concentration at half of the fitted maximal effect.

Potency, active:
O=C(c1cccs1)c1no[n+]([O-])c1C(=O)c1cccs1 3.55 µM, CCN(CC)c1ccc(NC(=O)c2ccccc2)cc1S(=O)(=O)Nc1ccccc1OC 10 µM, COc1ccc(/C=C/C(=O)c2ccc([N+](=O)[O-])o2)cc1OC 10 µM, O=C1C=C(c2ccccc2)C(=O)N1Nc1ccccc1 3.55 µM, COc1ccc(N2C(=O)C(Cl)=C(Oc3cccc(OC)c3)C2=O)cc1 2.82 µM, Cc1c(Cc2ccc3c(c2)OCO3)sc(NC(=O)c2cccc3ccccc23)c1C(N)=O 28.2 µM, CS(=O)(=O)c1ccc(C(=O)OCc2nnc(-c3ccc(Cl)cc3)o2)cc1[N+](=O)[O-] 8.91 µM, CCOc1ccc(/C=C/C(=O)c2c(O)cc(C)oc2=O)cc1 25.1 µM, O=C(Nc1cc(S(=O)(=O)N2CCOCC2)ccc1N1CCCC1)c1ccc(Cl)cc1 20 µM, O=[N+]([O-])c1c(NCCCO)cc(Sc2ccc(Cl)cc2)c2nonc12 15.8 µM, Nc1c(N2CCCC2)cc(Cl)c2nonc12 3.98 µM, c1ccc(CCc2nn3c(Cn4cnc5ccccc54)nnc3s2)cc1 28.2 µM

Potency, inactive:
O=C(NC1CCCCCC1)C(=S)N1CCOCC1, CN1CCN(C(=O)c2sc(=S)n(-c3ccccc3)c2N)CC1, O=C(O)CN1C(=O)/C(=C\c2cc(Br)ccc2OCc2ccc(Cl)cc2Cl)SC1=S, Cc1nc(NC(=O)c2ccc(Cl)cc2)sc1Cc1ccc2c(c1)OCO2
